13 compounds from PubChem BioAssay (NCI) can be followed below.

Common to all, as to assay: NCI-60 one-dose screen, 48 h (100 = growth as untreated, 0 = no growth, -100 = all killed)
What all share (conditions): 10 µM unless noted

Test [1] relates to DU-145 prostate.
The test system of test [2] is K-562 leukemia.
Test [3] concerns MALME-3M melanoma.
Test [4] deals with MDA-MB-231 breast.
Test [5] relates to RXF 393 renal.
Test [6] deals with SF-268 CNS.
For test [7], the system named is SF-295 CNS.
The test system of test [8] is SF-539 CNS.
The subject of test [9] is UACC-257 melanoma.
The test system of test [10] is M14 melanoma.

SMILES strings stand for the structures. This is part of a sample that, as a whole, favours compounds with a hit. Of some 83,000 tested, about 20% had one in any assay.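 Note: values are percent growth. 100 is the growth of untreated cells, values between 100 and 0 indicate rising inhibition; between -100 and 0 indicates cell death.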 A number with no mark means an inactive call. Calls of active or inactive are those of the source. How the source made its calls: active means growth percent below 10; inactive means the rest.

In the case of `COc1ccc(/C=C/C(=O)/C=C(/C=C/c2ccc(OC)c(OC)c2)OB(F)F)cc1OC`, the growth in test [1] is 35.1%; in test [2], 17.4%; in test [3], 25.4%; in test [4], 21%; in [5], -10.8% (active); in test [6], 34.9%. For the same compound, the growth in [7] was 69.4%; in test [8], 28.8%; in test [9] it was 59.1%; in test [10] it was 11.1%.
On to `CCCCn1c(=O)c(/C=C/C(=O)/C=C/c2cc3ccccc3n(CCCC)c2=O)cc2ccccc21`, for which the growth was -7.95% (active) in [1]; 3.37% (active) in test [2]; 8.02% (active) in test [3]; -18.8% (active) in test [4]; -89.9% (active) in test [5]; 7.91% (active) in test [6]. Moreover, the growth is 3.65% (active) in [7], -7.12% (active) in [8], -24% (active) in test [9] and -29.9% (active) in [10].
Turning to `CNc1cccc2c1C(=O)c1cccc(N)c1C2=O`, the growth in [1] is 40.1%; in test [2], 26.2%; in [3] it was 87.4%; in [4], 85.9%; in test [5], 60.9%; in [6], 56.1%. In addition, the growth in [7] was 88.5%; in [8] it was 85.7%; in test [9] it was 80.5%; in test [10], 11.3%.
As to `COC(=O)[C@]1(C)CCC[C@]2(C)[C@H]3C[C@H]4C(C(C)C)=C[C@]3(CC[C@H]21)[C@@H]1C(=O)N(CCC#N)C(=O)[C@@H]14`, the growth in test [1] was 99.4%; in test [2] it was 55.8%; in test [3] it was 103%; in test [4], 89.5%; in [5], 86.7%; in [6], 89.4%. In addition, the growth is 99.5% in test [7], 98% in test [8], 85.4% in [9] and 83.1% in test [10].
For `COc1cc2c(cc1OCCCOc1cc3c(cc1OC)C(=O)N1CC(F)(F)C[C@H]1C=N3)N=C[C@@H]1CC(F)(F)CN1C2=O`, the growth in test [1] is 17%; in [2], 9.11% (active); in [3] it was -57.6% (active); in [4], 16%; in test [5], -65.5% (active); in test [6], 30.4%. The growth was 8.54% (active) in [7], -27.9% (active) in test [8], 34.9% in test [9] and -0.895% (active) in test [10].
Take `C=C1C(=O)O[C@H]2[C@H]1CC/C(COC(=O)CCCCCCCCC(=O)OC/C1=C/CC[C@@]3(C)O[C@H]3[C@H]3OC(=O)C(=C)[C@@H]3CC1)=C\CC[C@@]1(C)O[C@@H]21`: the growth is 6.71% (active) in test [1]; 1.49% (active) in test [2]; -18.4% (active) in [3]; -41.2% (active) in test [4]; -86.6% (active) in [5]; 20.7% in test [6]. In addition, the growth was 87.4% in [7], -36.6% (active) in [8], 24.6% in test [9] and -44.7% (active) in [10].
As to `COc1ccc([C@H]2[C@@H](F)C(=O)N2c2cc(OC)c(OC)c(OC)c2)cc1F`, the growth in test [1] was 9.46% (active); in [2], 9.45% (active); in test [3], 74%; in test [4], 19.6%; in [5], 28.8%; in test [6], 33.1%. Besides, the growth was 18.6% in test [7], 4.17% (active) in test [8], 38.7% in test [9] and 1.91% (active) in [10].
For `C=C1C(=O)O[C@H]2[C@H]1CC/C(COC(=O)c1cn(C)c3ccccc13)=C\CC[C@@]1(C)O[C@@H]21`, the growth is -72.4% (active) in test [1]; 0.396% (active) in test [2]; -60.3% (active) in test [3]; -49% (active) in test [4]; -87.8% (active) in test [5]; -8.89% (active) in test [6]. Also, the growth in test [7] is 63.8%; in test [8] it was -58% (active); in test [9], -56% (active); in [10], -36.8% (active).
On to `C#CCN(CCCOc1ccc(Cl)cc1Cl)CCCSC(=O)CCCCCN1/C(=C\C=C2/CCCC(/C=C/C3=[N+](CCCCCC(=O)[O-])c4ccccc4C3(C)C)=C2Cl)C(C)(C)c2ccccc21`, for which the growth in [1] is 47%; in test [2], 0.955% (active); in test [3], -56.2% (active); in [4] it was -6.25% (active); in test [5] it was -45.2% (active); in test [6], 7.44% (active). Also, the growth in [7] is 53.3%; in [8], -50.2% (active); in [9] it was 30.8%; in [10], 49.7%.
In the case of `COc1ccc2nc3c(n2c1)C(=O)C(=O)c1ccccc1-3`, the growth in [1] was -92.5% (active); in [2] it was -18.2% (active); in test [3], -90.1% (active); in test [4] it was 16.7%; in [5], -16.9% (active); in [6] it was 2.6% (active). The growth is -95.3% (active) in [7], -95.3% (active) in test [8], -83.2% (active) in [9] and -82.9% (active) in test [10].
For the compound `O=C(Nc1ccc2ncnc(Nc3cccc(C(F)(F)F)c3)c2c1)c1cccs1`, the growth in test [1] is 39.6%; in test [2], 26.3%; in test [3], 106%; in test [4], 54.3%; in [5], 66.2%; in test [6] it was 51.4%. Also, the growth is 44% in [7], 87.7% in test [8], 103% in test [9] and 49.5% in test [10].
In the case of `COc1ccc(-c2cn(-c3ccc(Cl)cc3)c(=S)[nH]2)cc1OC`, the growth in [1] is 78.5%; in test [2], 75.9%; in test [3] it was 90.2%; in test [4], 53%; in [5] it was 11%; in test [6], 96.1%. In addition, the growth was 68.6% in [7], 85.6% in test [8], 65.8% in test [9] and 4.41% (active) in test [10].
Regarding `O=C(/C(=C/c1ccc([N+](=O)[O-])cc1)SCc1ccc(Cl)cc1)c1ccc(F)cc1`, the growth in test [1] was 86.3%; in test [2], 1.3% (active); in test [3], 85.7%; in test [4], 56.3%; in test [5], 92%; in test [6], 76.1%. Further, the growth was 84.9% in test [7], 88.6% in [8], 92.5% in [9] and 47.3% in [10].
